{"source": "PubChem BioAssay AID1508600", "about": "(Functional Genomics Laboratory (NCATS/FGL), 2020)", "note": "Among all 53,000 sequences or so, about 3,700 (7%) were called active.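 Rule for the calls: active = gene knockdowns whose robust z-score for IL-1 alpha signal is at least 2 or at most -2, so actives lie on both sides; inactive = the rest.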 This excerpt belongs to a sample that is enriched for actives.", "data": [{"experiment": "Components of the Cytosolic LPS Sensing Pathway: Gene Identification via Genome-wide siRNA Screen;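 note: robust z of the log signal after scaling to non-targeting control siRNA wells of the plate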", "conditions": "RAW264.7 macrophages, IL-1a HTRF, actives lie on both sides, screened at 100 nM (by protocol), cells primed 5 h with Pam3CSK4 first", "procedure,_shortened": "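Three distinct siRNAs per gene were tested singly at 100 nM in RAW264.7 macrophages. Following Pam3CSK4 priming and 24 hour LipidA transfection, IL-1a secretion was read by HTRF.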", "values": [{"sequence": "GGAUGCAGAUGCUGUGGACTT against S100a1", "z-score": "-0.918 (inactive)"}, {"sequence": "GGAAUGGUUUUAUUUUUGGTT against Noa1", "z-score": "-0.0245 (inactive)"}, {"sequence": "GGAUCAAUUCUAGAAUCAGTT against Runx3", "z-score": "0.586 (inactive)"}, {"sequence": "GGCACAUUGUGGUGUCUUGTT against Pycr1", "z-score": "-3e-05 (inactive)"}, {"sequence": "GGGCUUAAGCUUUGAGGGUTT against Foxs1", "z-score": "0.213 (inactive)"}, {"sequence": "CCAGAUCCUAAAGUCUUUATT against Trpd52l3", "z-score": "0.677 (inactive)"}, {"sequence": "GGAUAUGAAACACCAGAUCTT against Naip2", "z-score": "-1.89 (inactive)"}, {"sequence": "CGAUGCUGUGGAACUGCACTT against Ptgfrn", "z-score": "0.417 (inactive)"}, {"sequence": "GCAAACGACUGUGACAAAATT against Ly6m", "z-score": "-0.0028 (inactive)"}, {"sequence": "GCACUGGAAUCAAACCAUCTT against Ppp2r5b", "z-score": "0.444 (inactive)"}, {"sequence": "GGCAGUUUGAGAUUGUGUCTT against Thbs2", "z-score": "-0.00379 (inactive)"}, {"sequence": "CGAAAGAGAUGAUGAUAAUTT against Arrdc3", "z-score": "0.641 (inactive)"}, {"sequence": "GGCCGAAGAAUUCAUCUUUTT against Pomgnt2", "z-score": "-0.339 (inactive)"}, {"sequence": "GCCAUGCAAAUCGAUGGGUTT against Rora", "z-score": "-2.69 (active)"}, {"sequence": "GUGCCUUUGUGGUCUUCCUTT against Tmem179", "z-score": "-1.16 (inactive)"}, {"sequence": "CCUUCCCUUAAAUGGAACCTT against Slc9a1", "z-score": "1.63 (inactive)"}, {"sequence": "GCAUAAUUCUAAAGACGGGTT against Zfp143", "z-score": "-0.1 (inactive)"}, {"sequence": "GGAAGAAGAACUGAAGACATT against Ctnnbl1", "z-score": "2.22 (active)"}, {"sequence": "GGAUUCAAGCAUCGGAUUGTT against Adamts6", "z-score": "1.11 (inactive)"}, {"sequence": "GGACAAGCUGAAGACGCACTT against Zfp64", "z-score": "3.03 (active)"}, {"sequence": "GGAUAAUUGGGAUGAUGACTT against Sem1", "z-score": "-2.24 (active)"}, {"sequence": "GGGUUUCUUGUUGGUUUUATT against Dock5", "z-score": "2.29 (active)"}, {"sequence": "GCAAAACUGAACAAAGUACTT against Xirp2", "z-score": "0.658 (inactive)"}, {"sequence": "CGGCACCUAUGAGUCUUACTT against Cyp4x1", "z-score": "2.13 (active)"}, {"sequence": "GCACUUCAGUUUACAAAACTT against Mier3", "z-score": "-0.891 (inactive)"}, {"sequence": "CCAGUUCAGAGAUUAUCUUTT against Olfr826", "z-score": "-2.13 (active)"}, {"sequence": "CGAGCAUAAAAGUUAUGUGTT against Chaf1b", "z-score": "1.07 (inactive)"}, {"sequence": "GCCAGCUUUUAGUAUCAACTT against Sun1", "z-score": "2.4 (active)"}, {"sequence": "GGAUUUUGACAGUCUGUGUTT against Endou", "z-score": "-0.438 (inactive)"}, {"sequence": "GCACUGCAUAUUCCGCACUTT against Nubp2", "z-score": "1.4 (inactive)"}, {"sequence": "GCAGAUUGCUCAGAUUACCTT against Brip1", "z-score": "0.407 (inactive)"}, {"sequence": "CCUGAGACCGAAUUUUACCTT against Cer1", "z-score": "-0.209 (inactive)"}, {"sequence": "GCAUGUAGUAUGGUAACACTT against Akr1b7", "z-score": "-1.78 (inactive)"}, {"sequence": "GGAGUAGAAGAAGAGGAGUTT against Mrpl50", "z-score": "0.946 (inactive)"}, {"sequence": "GGUCAGCGUGGAGUCAAUATT against Fam184b", "z-score": "-1.92 (inactive)"}, {"sequence": "GGAAUCAGCAAUGGACCCUTT against Parn", "z-score": "-0.818 (inactive)"}, {"sequence": "GCAUCAGGCCCGUUCAGAATT against Ddx4", "z-score": "3.23 (active)"}, {"sequence": "GGACAUGAUGAUGAUGAUGTT against Gldn", "z-score": "-1.8 (inactive)"}, {"sequence": "CAAACCUUGUUGCCAUGACTT against Olfr406", "z-score": "0.0688 (inactive)"}, {"sequence": "GGCAUAUAUACAUGCCUGCTT against Vmn1r215", "z-score": "0.833 (inactive)"}, {"sequence": "GCCAUGUUCCCAUUUAACUTT against A730018C14Rik", "z-score": "1.34 (inactive)"}, {"sequence": "GGCAGAGAGAUGUUACAAGTT against Ccl8", "z-score": "0.408 (inactive)"}, {"sequence": "GCUGAUUCCGUGUCCCAACTT against Gng2", "z-score": "3.42 (active)"}, {"sequence": "GGAAAACACGAGUUUCCCUTT against Arrdc4", "z-score": "1.56 (inactive)"}, {"sequence": "GGAGAUGAAGAAGAUAUUGTT against Smoc2", "z-score": "-0.764 (inactive)"}, {"sequence": "GCUGAGACCCAGAUGCAAUTT against Mal", "z-score": "0.858 (inactive)"}, {"sequence": "GGCGCAAGUUUGAUUUUGATT against Gigyf1", "z-score": "1.23 (inactive)"}, {"sequence": "CCAUACCAAUGAAUGCCUCTT against Fas", "z-score": "-1.4 (inactive)"}, {"sequence": "GGAUCAAAUUCUACCUUAGTT against Tbc1d5", "z-score": "-0.595 (inactive)"}, {"sequence": "GGACAAAUUCUACAUCAGCTT against Adam8", "z-score": "0.0533 (inactive)"}, {"sequence": "GCCAUAUGCUAUCAAGAUGTT against Pskh1", "z-score": "-0.715 (inactive)"}, {"sequence": "GGGAACGCAACAUUUCUCCTT against Oxld1", "z-score": "2.34 (active)"}, {"sequence": "GGUCCUAAUUCGAAGCAGATT against Emc3", "z-score": "-0.589 (inactive)"}, {"sequence": "GUUUGAUGAUCACUGGGUCTT against Aqp2", "z-score": "1.6 (inactive)"}, {"sequence": "GGAUCAGUACCUGUGAUGGTT against Adamdec1", "z-score": "-2.07 (active)"}, {"sequence": "GCCUGUGCCUUUUGAAUUCTT against Brox", "z-score": "-0.0201 (inactive)"}, {"sequence": "GGUGCAACCAGUGUGUGAUTT against St6galnac6", "z-score": "4.22 (active)"}, {"sequence": "GGGCCAACCCAGAAAAACATT against Plekha7", "z-score": "-0.515 (inactive)"}, {"sequence": "GGAGUCUGCUCUCAUUCUUTT against Slc30a1", "z-score": "-0.214 (inactive)"}, {"sequence": "GGUGUGGUCAUUCCAAAUGTT against Ms4a8a", "z-score": "0.042 (inactive)"}, {"sequence": "GCCCAUCAGAUGGCAAGAUTT against Pisd", "z-score": "1.09 (inactive)"}, {"sequence": "GCAGUUGGUAUUGUUAACUTT against Maml1", "z-score": "-0.0252 (inactive)"}, {"sequence": "UCUGACAUUGACUCUAGCCTT against Fbxw16", "z-score": "-2.5 (active)"}, {"sequence": "GCUUGUCAAGUUUGUGAGCTT against Sec14l4", "z-score": "-0.0652 (inactive)"}, {"sequence": "GCUUUCAGUGAGGUACAAGTT against Gm4425", "z-score": "-1.25 (inactive)"}, {"sequence": "GGAGUGAGUCCUGAAGCAATT against Ifna12", "z-score": "-0.372 (inactive)"}, {"sequence": "GGCAGAAACUAAGAAUGAATT against Mx1", "z-score": "-0.292 (inactive)"}, {"sequence": "GGCCGAAUUGUGUCUUGGUTT against Dnmt3a", "z-score": "-1.71 (inactive)"}, {"sequence": "GGGUUUUUUCCAGUCAUCUTT against Nfx1", "z-score": "-2.02 (active)"}, {"sequence": "GCUAACUUAGAUAUCCAGGTT against Abtb2", "z-score": "0.125 (inactive)"}, {"sequence": "CCUGGUUAAAGGUUAUCCATT against Commd7", "z-score": "-3.9e-05 (inactive)"}, {"sequence": "CCAAUGUGCGAGCAAAGAUTT against Arid5a", "z-score": "2.48 (active)"}, {"sequence": "GGCAACUUUGAAGUCUUGATT against Dntt", "z-score": "-0.488 (inactive)"}, {"sequence": "CGUGUGAAGCAGUUAUGAUTT against Pbx3", "z-score": "1.02 (inactive)"}, {"sequence": "GGAGGUAUGGCGGUGAUUATT against Krt77", "z-score": "0.718 (inactive)"}, {"sequence": "GGCUCUUCUCUCGUCCUUGTT against Nif3l1", "z-score": "0.213 (inactive)"}, {"sequence": "GGUGAACAGUUGAUUUCAUTT against Smim10l2a", "z-score": "1.48 (inactive)"}, {"sequence": "GGAGCUAUGUUCAGUUCUUTT against Qsox1", "z-score": "0.438 (inactive)"}, {"sequence": "GGAUCCAAGGUGAAAAUAUTT against Fam131a", "z-score": "-2.25 (active)"}, {"sequence": "GGAAGAGUGCGUUUACCUUTT against Rrp12", "z-score": "0.388 (inactive)"}, {"sequence": "GGGUGAAAAUGGCAUUGUUTT against Col1a2", "z-score": "0.56 (inactive)"}, {"sequence": "CCACAUAUAUCAACAAGCUTT against Olfr916", "z-score": "-0.257 (inactive)"}, {"sequence": "CCUUUAACUUUCUCCUACCTT against Nfkbid", "z-score": "3.45 (active)"}, {"sequence": "CCAUUGUUUGACUCAAAACTT against Gjc3", "z-score": "0.62 (inactive)"}, {"sequence": "CGUAUGGAGUCCAUUACUATT against Frmd4b", "z-score": "0.341 (inactive)"}, {"sequence": "CCCUGUGAAAGUGUCAUAUTT against Pigq", "z-score": "1.28 (inactive)"}, {"sequence": "GAAGUCCUGGGACUUUAUGTT against Nudt14", "z-score": "0.208 (inactive)"}, {"sequence": "GGACACCACGUUCACCAAGTT against Rbm38", "z-score": "-0.36 (inactive)"}, {"sequence": "CGCUCUGUUAAUGCAGGAUTT against Papss1", "z-score": "3.22 (active)"}, {"sequence": "GGUAGAAGAAUGCAUAAUGTT against Sema3e", "z-score": "0.82 (inactive)"}, {"sequence": "GGAACAGUCGUGGUAAAGUTT against Gnl2", "z-score": "-0.767 (inactive)"}, {"sequence": "GCUACUGCAGUAUACAUUGTT against Olfr869", "z-score": "2.21 (active)"}, {"sequence": "GGAUGAAUGCAGCUUCCAUTT against Myh14", "z-score": "2.35 (active)"}, {"sequence": "GGAUCUCCCUCUAAAUAUUTT against Hsp90aa1", "z-score": "-0.138 (inactive)"}, {"sequence": "GCAGGUGAAAAGCAAUCCUTT against Prss27", "z-score": "1.03 (inactive)"}, {"sequence": "GGAUGUCUCGGAACUAAGGTT against Med28", "z-score": "-0.571 (inactive)"}, {"sequence": "GGUGGAUAUAAUAAUUGACTT against Tgfbr3", "z-score": "1.06 (inactive)"}, {"sequence": "GCCUCAGUUAUUUAAUGAATT against Mpp3", "z-score": "-0.414 (inactive)"}, {"sequence": "GCUGGAAUAUCAUUUCCCATT against Pdpk1", "z-score": "-1.01 (inactive)"}, {"sequence": "GGAAGAUCCGCUUCAACGUTT against Mab21l4", "z-score": "1.2 (inactive)"}, {"sequence": "GGCAAAGGACUUCAUGGCUTT against B4galt4", "z-score": "-1.42 (inactive)"}, {"sequence": "CCCAUGACUAUCCAAACAATT against Kcnmb2", "z-score": "-1.52 (inactive)"}, {"sequence": "GGGAAGCACAAGGUUUAGUTT against Brca1", "z-score": "0.531 (inactive)"}, {"sequence": "GGUCACCUUAUAAUUGCCCTT against Btd", "z-score": "-2.83 (active)"}, {"sequence": "GGAAGUUGGUGAGCUGGUATT against Ccl17", "z-score": "2.4 (active)"}, {"sequence": "GCCUUCGUCUCCAAGUAUATT against Plagl1", "z-score": "-0.305 (inactive)"}, {"sequence": "GGACAAGAAAAAGGAUUAGTT against Clptm1", "z-score": "-0.414 (inactive)"}, {"sequence": "GCACCUCCUUAUGUGUCAUTT against Chrm2", "z-score": "0.729 (inactive)"}]}]}
